Screening results: PubChem BioAssay, several laboratories
EP2 mod – EP2 receptor (human) modulation; P43116; EP2-expressing cells, cAMP HTRF FRET, PGE2 co-stimulation; induction, % at 25 µM; hit rate 0.83% among 260,000;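 active = compounds whose cAMP rise, as percent of the full-agonist control response, exceeds 60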;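 note: rat C6 glioma line stably carrying human EP2 under a CMV promoter; the protocol text gives 20 µM as final concentration; 100% = response of wells given 1 µM PGE2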
Target sequence (P43116 whole entry, looked up): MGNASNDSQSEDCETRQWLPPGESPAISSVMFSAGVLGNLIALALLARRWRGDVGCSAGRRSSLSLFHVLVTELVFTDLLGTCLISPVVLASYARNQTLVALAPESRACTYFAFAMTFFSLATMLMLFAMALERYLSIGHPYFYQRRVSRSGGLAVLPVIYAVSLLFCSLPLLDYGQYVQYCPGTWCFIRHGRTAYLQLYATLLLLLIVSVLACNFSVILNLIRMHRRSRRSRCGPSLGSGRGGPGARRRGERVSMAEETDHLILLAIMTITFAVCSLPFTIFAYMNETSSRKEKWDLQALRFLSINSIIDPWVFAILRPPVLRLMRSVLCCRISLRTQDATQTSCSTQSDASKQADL
S1P3 antag – antagonists of human S1P3 receptor | CHO S1P3 NFAT-BLA reporter, FRET fluorescence, antagonist mode | hit rate 0.27% among 170,000 | AID 485 | Q99500 | inhibition, % at 4.98 µM;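 active = inhibition above the plate cutoff, the mean inhibition of test wells on that plate plus 3 SD, cut at about 28% in these data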;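 note: cells challenged with S1P at its EC80 of 0.8 µM; blue over green emission ratio from cleaved BLA substrate after 4 h stimulation; 0% = S1P-stimulated wells and 100% = unstimulated DMSO-only wells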
Target sequence (Q99500 whole entry, looked up): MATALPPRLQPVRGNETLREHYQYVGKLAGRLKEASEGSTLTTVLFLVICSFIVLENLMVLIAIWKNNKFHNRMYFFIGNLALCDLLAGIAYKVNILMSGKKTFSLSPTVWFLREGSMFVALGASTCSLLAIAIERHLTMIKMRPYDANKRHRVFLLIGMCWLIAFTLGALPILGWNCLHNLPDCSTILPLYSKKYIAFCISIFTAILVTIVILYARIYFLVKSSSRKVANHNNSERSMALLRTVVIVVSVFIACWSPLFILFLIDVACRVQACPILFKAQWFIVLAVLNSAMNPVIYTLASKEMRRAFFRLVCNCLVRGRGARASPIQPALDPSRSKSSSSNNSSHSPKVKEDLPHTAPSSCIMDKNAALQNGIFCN
PGE2 EP2 inh – EP2 receptor (human) inhibition; P43116; C6 glioma cells expressing human EP2, cAMP TR-FRET; cells stimulated with saturating PGE2; inhibition, % at 25 µM; hit rate 0.52% among 260,000;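 active = percent inhibition above 40 after rounding to a whole number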;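 note: rat C6 glioma host cells with rolipram phosphodiesterase inhibitor present; the protocol text gives 20 µM as final concentration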
Cl transport mod – modulates chloride dependent transport by human KCC2; Q9H2X9; KCC2 cells, thallium flux FluoZin-2 fluorescence; B-score of Tl+ flux slope (higher = more flux/activation; lower = inhibition) at 10 µM; hit rate 2.2% among 190,000; AID 1456;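 active = thallium flux slope and its plate-corrected score both differing from the plate sample mean at a set confidence after two filtering rounds, in either direction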;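 note: slope of fluorescence scaled to starting intensity during 10 to 20 s after thallium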
KCC2 secondary – KCC2 (human) modulation, secondary assay | AID 1713 | hit rate 15% among 3,700 | shares compounds with Cl transport mod | HEK293-KCC2, thallium flux, FluoZin2 fluorescence; hits give high values | normalised thallium flux (F/F0 slope) at 10 µM;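 active = thallium flux slope above the same plate's solvent-only control mean plus 3 SD; inconclusive = the two replicate wells disagree; inactive = no significant difference from solvent-only control wells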
KCC2 bumet counter – thallium flux persisting under bumetanide in KCC2 cells, counter-screen secondary assay | shares compounds with Cl transport mod | HEK293-KCC2 + bumetanide/ouabain, thallium flux FluoZin2; hits give high values | normalized thallium flux at 10 µM | hit rate 49% among 3,700 | AID 1714;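 active = thallium entry rate above the same plate's blocked-transporter control wells by more than 3 SD; inconclusive = the two repeat wells disagree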;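 note: raw slope of fluorescence over initial fluorescence between 10 and 20 s after thallium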
KCC2 sec2 – KCC2 (human) modulation, second secondary assay; HEK293-KCC2, thallium flux FluoZin2 fluorescence; actives lie on both sides; F/F0 rise rate, 10–20 s post-thallium; shares compounds with Cl transport mod; normalized thallium flux at 10 µM; hit rate 23% among 3,700;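 active = thallium flux slope more than 3 SD above or below the plate's solvent-only control mean, mostly below; inconclusive = the two repeat wells disagreed; inactive = no significant shift from solvent-only controls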;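 note: raw slope with 0.1% DMSO as baseline and bumetanide as block control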
HEK counter1 – counter-screen for KCC2 modulators: effect in parental HEK293 cells; shares compounds with Cl transport mod; thallium flux FluoZin2, ouabain; baseline-ratio fluorescence slope, 10–20 s after thallium; thallium flux rate (normalised fluorescence) at 10 µM; hit rate 46% among 3,700; AID 1716;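 active = thallium flux rate significantly above the same plate's solvent-only control wells, beyond their mean plus 3 SD; inconclusive = the two replicate wells gave conflicting results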
KCC2 retest ouab – KCC2 (human) modulation, ouabain retest; shares compounds with Cl transport mod; HEK293-KCC2, thallium flux FluoZin2 fluorescence; bidirectional: low = inhibitor, high = activator; raw Tl+ flux slope (below DMSO = inhibition, above = activation) at 10 µM; hit rate 48% among 3,700;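 active = thallium flux slope beyond 3 SD from same-plate DMSO control mean in most replicates, usually higher, sometimes lower; inconclusive = repeat tests gave conflicting results; inactive = no significant difference from controls in most replicates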;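 note: slope of initial-normalized fluorescence between seconds 10 and 20 after thallium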
HEK counter2 – parental HEK flux effect, counter-screen 2. thallium flux slope at 10 µM. hit rate 33% among 3,700. shares compounds with Cl transport mod. HEK293 parental, thallium flux FluoZin-2 fluorescence slope;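 active = thallium flux slope above the same plate's solvent-control mean plus 3 SD in both duplicate wells; inconclusive = duplicate wells that disagreed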;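 note: run without ouabain in cells lacking the KCC2 cotransporter; slope of fluorescence scaled to its starting value between 10 and 20 s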
Active calls of the source: *; ? = inconclusive; / = no result given. An excerpt weighted towards active compounds, which were near 3.1% of everything screened.

SMILES	EP2 mod	S1P3 antag	PGE2 EP2 inh	Cl transport mod	KCC2 secondary	KCC2 bumet counter	KCC2 sec2	HEK counter1	KCC2 retest ouab	HEK counter2
CC(C)=CC(=O)OCC(=O)Nc1ccc(SC(F)F)cc1	-5	-14	2	-1.1	/	/	/	/	/	/
COc1ccc(-c2nn(-c3ccccc3)cc2C(=O)O)cc1OC	6	/	6	-1.8	/	/	/	/	/	/
Cn1c(SC(C(=O)Nc2ccc(F)cc2)c2ccccc2)nc2ccccc21 (configuration not stated)	1	3	4	0.69	/	/	/	/	/	/
CCOC(=O)c1sc(NC(=O)CSc2nnc3c(C)cc4cc5c(cc4n23)OCCO5)nc1C	3	/	9	/	/	/	/	/	/	/
CCSc1nnc(-c2cc(Br)ccc2N=Cc2c(C)[nH]n(-c3ccccc3)c2=O)c(=O)[nH]1	-18	-10	6	4.6*	0.0067	0.014*	0.028	0.013*	0.02	0.012*
Cc1cccc(-n2c(=S)[nH]c3sc4c(c3c2=O)CCc2ccccc2-4)c1	34	11	17	21*	0.02*	0.046*	0.035	0.04*	0.043*	0.018*
CC(C)CN1C(=O)/C(=C/c2ccco2)NC1=S	1	6	8	53*	0.01	0.015*	0.035	0.058*	0.034*	0.018*
C#CCOc1ccc(C2NC(=O)NC(C)=C2C(=O)Nc2ccccc2C)cc1OCC (configuration not stated)	11	/	9	/	/	/	/	/	/	/
Cc1c(-c2n[nH]c(=S)n2-c2ccc(Br)cc2)nnn1-c1ccc(Cl)cc1	28	-5	6	5.4*	0.012	0.024*	0.033	0.01*	0.029	?
O=C(O)Cc1c(O)ccc2ccccc12	12	/	15	/	/	/	/	/	/	/
Cc1cc(C)c(C#N)c(N2CCN(Cc3ccccc3)CC2)n1	7	/	11	-3.7*	0.017	0.0042	?	0.0067	0.014	0.0098
CCOC(=O)N1CCN(C(=O)CCCn2c(=S)[nH]c3ccccc3c2=O)CC1	11	-9	8	-0.74	/	/	/	/	/	/
CCOc1ccccc1C1CC(c2ccc(F)cc2)Nc2nc(N)nn21 (configuration not stated)	14	13	9	-3.4*	0.0061	0.0051	0.027	0.0078	0.017	0.011
C=CCN1C(=O)/C(=c2/s/c(=C3/Sc4ccccc4N3CC)c(=O)n2CC=C)SC1=S	2	/	18	/	/	/	/	/	/	/
O=C(O)CCc1cc(I)c(Oc2ccc(O)c(I)c2)c(I)c1	15	/	/	-4.1*	0.007	?	0.025*	0.0069	?	0.01
Cc1cccc(Oc2ccc(S(=O)(=O)N3CCCCC3)cc2N)c1	-14	1	11	-0.13	/	/	/	/	/	/
COCCCNC(=O)c1cc2c(n(-c3ccc(C)cc3)c1=O)CCCC2=O	10	/	13	/	/	/	/	/	/	/
CCC(CN1CCCCC1)NC(=O)Cc1sc(C)nc1-c1ccc(C)cc1 (configuration not stated)	-10	/	5	/	/	/	/	/	/	/
COc1ccccc1C(=O)NNC(=O)c1ccccc1F	14	4	14	-0.16	/	/	/	/	/	/
CC(C)OCCCNC(=O)c1ccc(Br)cc1	0	/	5	0.64	/	/	/	/	/	/
COCCn1c(N2CCC(C)CC2)nc2c1c(=O)n(C)c(=O)n2C	-11	/	10	/	/	/	/	/	/	/
O=C(CSc1nnc(-c2ccc(F)cc2)o1)N1CCN(C(=O)c2ccco2)CC1	1	1	1	-4.4*	0.0079	0.0066	0.03*	0.0045	0.018*	0.012
CC1CCc2sc(-c3n[nH]c(=S)o3)cc2C1 (configuration not stated)	-8	6	12	39*	0.021*	0.1*	0.032	0.03*	0.053*	0.015*
Cn1nc(C(=O)Nc2nc3ccc(S(C)(=O)=O)cc3s2)ccc1=O	5	/	/	4.7*	0.012	0.021*	0.032	0.013*	0.026	?
COc1ccc(C2c3sc(=O)[nH]c3SC3C(=O)N(c4ccccc4)C(=O)C32)cc1 (configuration not stated)	-7	-21	8	-5.9*	0.0055	0.0087*	0.022*	0.0097*	0.011*	0.011
SMILES	EP2 mod	S1P3 antag	PGE2 EP2 inh	Cl transport mod	KCC2 secondary	KCC2 bumet counter	KCC2 sec2	HEK counter1	KCC2 retest ouab	HEK counter2
CCOC(=O)c1ccc(NC(=S)NC(=O)c2nn(CC)cc2Br)cc1	17	-15	4	6*	0.011	0.0097*	0.034	0.0092*	0.025	0.012*
CC(C(=O)O)[n+]1cccc(-c2ccccc2)c1 (configuration not stated)	-16	/	18	/	/	/	/	/	/	/
COc1cc2c(cc1OC)C(c1cccs1)CC(=O)N2 (configuration not stated)	4	/	0	/	0.0063	0.0047	0.029	0.0081	0.019	0.011
NC(=O)N/N=C/c1ccc(-c2cccc(C(F)(F)F)c2)o1	18	6	6	-0.028	/	/	/	/	/	/
Cc1ccsc1CN(CCCO)Cc1cccc(F)c1F	23	/	4	/	/	/	/	/	/	/
Fc1ccc(OCc2nc(-c3ccc(Br)o3)no2)c(F)c1	13	10	15	/	0.0066	0.0057	0.027	0.0062	0.015*	0.0088
COc1ccc(/C=C2\CCCC(C(=O)C(F)(F)F)=C2O)cc1	15	/	23	/	0.0094	0.024*	0.03	0.011*	0.034*	0.01*
CCC(=O)N1C2CCC1CC(O)(c1nccn1C)C2 (configuration not stated)	-28	/	9	/	/	/	/	/	/	/
COc1cc(/C=N/NC(=S)Nc2cccc(S(=O)(=O)N(C)C)c2)ccc1O	-50	-10	15	-3.4*	0.0061	0.0071	0.029	0.0066	0.016*	0.0095
CC(C)[C@@H](Cn1nc(C2CC2)ccc1=O)NC(=O)Cn1nnc2ccccc21	-31	/	/	/	/	/	/	/	/	/
CC12CCC(C(=O)Nc3nccs3)(OC1=O)C2(C)C (configuration not stated)	-9	/	4	0.082	/	/	/	/	/	/
CCOc1ccccc1-n1nnnc1SCc1nc2ccccc2s1	14	-3	/	/	0.015	?	0.024*	0.0058*	0.013*	0.0091
C/C(=N/NC(=O)c1cccs1)c1ccco1	2	2	5	4.7*	0.0086	0.015*	0.032	?	?	0.011*
c1ccc2c(CCNc3ncnc4nc[nH]c34)cccc2c1	-62	/	28	-3.2*	0.0085	0.0041	0.035	0.0076	0.017*	0.011
Nc1cc(-c2ccco2)nn(CC(=O)Nc2ccc(F)c(F)c2)c1=O	-16	/	5	/	/	/	/	/	/	/
